# Bioassay records as filed in PubChem.
# Most compounds without a hit are left out; they make up all but 19% or so of the library.
# HT1080NT lethal – kills 2HG-producing HT-1080-NT fibrosarcoma cells; HT-1080-NT fibrosarcoma viability, CellTiter-Glo ATP luminescence, 48 h; Potency, µM (top dose mostly 46.1 µM), for the others: at the top dose activity, negative = less viability, actives largely listed as cytotoxic; actives 1.6% (n = 360,000);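 further: NT is the 2HG producing partner of a matched IDH1 knockdown line; potency means the concentration at half of the fitted maximal effect; 0% = DMSO-treated cells and -100% = media-only wells without cells; nearly all actives have a fitted effect of over 55% in size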
#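 Toxicity toward the 2HG-producing NT line was scored as %Activity, normalised to DMSO and no-cell wells, from CellTiter-Glo luminescence after 48 hours' treatment.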
# IL-1B inflam inh – blocks inflammasome-driven IL-1 beta release | THP-1 LPS/ATP IL-1B secretion, AlphaLISA, 16 h; hits give low values | activity change, % at 57.5 µM | actives 4.7% (n = 360,000); in the data active means activity change below about -50%; inconclusive means mostly about -30% to -49%
#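 Secreted IL-1B measured by AlphaLISA bead assay after 16 h compound exposure of THP-1 cells; compounds (final up to 57.5 uM) added 1 h before LPS (250 ng/mL) and ATP (1.25 mM) stimulation; lower signal means less secretion.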
# DT40 TDP1 no CPT – qHTS for Inhibitors of human tyrosyl-DNA phosphodiesterase 1 (TDP1): qHTS in cells in absence of CPT; DT40 Tdp1-/- hTDP1 cells, no CPT, ATP luminescence, 48 h; Potency, µM (top dose mostly 46.2 µM), without a hit: at the top dose activity change, negative = growth inhibition, most hits filed as inhibitors; actives 15% (n = 420,000); AID 686978, 2013; further: potency means the concentration at half of the fitted maximal effect; nearly all actives have a fitted effect of over 55% in size
#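 Growth kinetics read by CellTiter-Glo luminescence after ≥48 hr at 37 °C. Cells: DT40 Tdp1-/- stably carrying human TDP1, 400 per well, compound exposure in the absence of CPT (DMSO vehicle).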
# TDP1 cell CPT – DT40-hTDP1 cell growth loss with CPT. chicken DT40 Tdp1-/-;hTDP1 cells + 20 nM CPT, ATP luminescence, 48 h. Potency, µM (titrated, usually from 46.2 µM), inactives show top-dose activity change, negative = growth inhibition, usual class: inhibitors. actives 12% (n = 420,000). AID 686979; further: potency means the concentration at half of the fitted maximal effect; nearly all actives have a fitted effect of over 55% in size
#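 Chicken DT40 Tdp1-/- cells complemented with human TDP1, 400 cells/well, exposed to compounds plus 20 nM camptothecin for at least 48 h at 37 C; viability read as ATP content by CellTiter-Glo luminescence.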
# HT1080 IDH1KD tx – toxicity to HT-1080 IDH1 knockdown cells (counter line) | HT-1080 IDH1 knockdown viability, ATP luminescence, 48 h | Potency, µM (top dose mostly 46.1 µM), without a hit: top-dose activity, negative = toxicity, most hits filed as cytotoxic | actives 2% (n = 360,000) | AID 686971;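 further: potency means the concentration at half of the fitted maximal effect; 0% = DMSO wells and -100% = cell-free medium wells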
#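 Luminescent ATP read-out (CellTiter-Glo, 10 min at room temperature) after 48 h compound exposure at 37 °C gave viability of IDH1-knockdown HT-1080 cells. Activity was normalised to DMSO and cell-free wells, then fitted as concentration-response curves.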
# uPA generation – blocks generation of uPA at the cell surface | cell surface uPA generation assay, qHTS | Potency, µM (series often up to 38.3 µM), for inactives: at the top dose activity change, negative = inhibition, actives largely listed as inhibitors | actives 0.31% (n = 330,000); active means well fitted inhibition curve with a large enough effect; inconclusive means small, poorly fitted or top-dose-only effect; inactive means no such curve, though single readings can be large or run the other way; tested in mouse RAW 264.7 cells; further: potency means the concentration at half of the fitted maximal effect; nearly all actives have a fitted effect of over 55% in size
# The depositor's hits bear a star; ? = inconclusive; . = no result shown; [ ] = another dose, or the depositor's remark. Unless noted, the call rests on the fitted dose curve; in most records, active means well fitted curve in the direction sought with a large enough effect; inconclusive means small, poorly fitted or top-dose-only effect, or another doubt; inactive means no such curve, though single readings can be large; an effect the other way counts as inactive or inconclusive. Unless noted, on the % scale 0 is the no-effect control and ±100 the full control effect.
SMILES,HT1080NT lethal,IL-1B inflam inh,DT40 TDP1 no CPT,TDP1 cell CPT,HT1080 IDH1KD tx,uPA generation
COc1ccc(CCN2C(=O)c3ccccc3C2c2nnnn2C(C)C)cc1OC (configuration not stated),26.1%,31.9,-28.8%,?,?,.
CC1CCc2sc(C(=O)N3CCN(c4ncccn4)CC3)cc2C1 (configuration not stated),0.6%,-6.4,?,?,0.1%,-0.4%
Cc1ccc(S(=O)(=O)Nc2ccc(C(=O)Nc3ccncc3)cc2)cc1,7.3%,7.9,?,14.6µM*,3.1%,-7.8%
CC(=O)Oc1ccc(C(=O)Nc2ccccc2NC(=O)c2ccc(OC(C)=O)cc2)cc1,-3.1%,0.8,-12.3%,-14.4%,6.9%,-1.8%
COc1ccc(/C=C(\C#N)C(=O)OCC(=O)NCc2ccco2)cc1,-0.6%,-4.1,2.3%,12.2%,-2.1%,9.9%
Cn1c(N)c(C(C[N+](=O)[O-])c2c(F)cccc2Cl)c(=O)n(C)c1=O (configuration not stated),?,-7.0,2.06µM*,2.59µM*,?,-10.9%
C=CCc1cc(/C=C2/NC(=S)NC2=O)cc(OC)c1O,-7.6%,-27.7,20.6µM*,14.6µM*,-26.7%,-10.0%
COc1ccc(OC)c(CNC(=O)c2nn(C)c3c2CSc2ccccc2-3)c1,.,.,?,20.6µM*,.,.
COc1ccc(OCCCCn2c(CO)nc3ccccc32)cc1,-18.2%,-18.2,?,-2.3%,-17.1%,0.2%
Cc1cn(CCOc2ccc(Cl)cc2)c(=O)[nH]c1=O,1.2%,6.9,-0.6%,10.6%,14.1%,-4.6%
c1ccc(-c2ccc(-c3csnn3)cc2)cc1,1.1%,2.0,-5.8%,-0.1%,6.8%[9.24 µM],-1.0%
CC(C)(C)c1cc(NC(=O)Nc2ccc(Cl)cc2Cl)no1,?,-11.5,?,?,?,4.8%
Cc1cccc(N2CCN(C(=O)C3CCCN(S(=O)(=O)c4ccc(Br)s4)C3)CC2)c1C (configuration not stated),.,.,8.2µM*,9.2µM*,.,.
CCCS/C(N)=N/N=C/c1cc(C)ccc1O,-28.2%,-51.2*,0.82µM*,0.731µM*,?,-8.8%
Cc1cccc(NC(=O)c2cccc(N3C(=O)C4C5C=CC(C6CC56)C4C3=O)c2)c1 (configuration not stated),-5.1%,-23.1,14.6µM*,?,-16.7%,-5.6%
CCOc1ccccc1NC1=C(Cl)C(=O)N(Cc2ccccc2)C1=O,?,-4.8,?,?,?,-12.7%
Cc1cc(C(=O)NNc2c(Cl)cccc2Cl)no1,-2.9%,4.2,?,0.7%,7.1%,2.0%
Cc1ccc(S(=O)(=O)Nc2ccc3c4c(cccc24)CC3)c(C)c1,20.6µM*,45.4,13µM*,14.6µM*,10.3µM*,-11.5%
Cc1ccc(Nc2nc(N)nc(-c3oc4ccccc4c3C)n2)cc1,0.0065µM*,53.6,0.058µM*,0.206µM*,0.0103µM*,-4.9%
COc1cc(C(C)=O)ccc1Oc1ncnc2c1cnn2-c1ccc(F)cc1,6.3%,-12.2,9.2µM*,?,5.8%,9.3%
CCOC(=O)c1ccc(NS(=O)(=O)c2c(C)n[nH]c2C)cc1,3.4%,-11.3,2.3%,-20.6%,0.7%,-0.2%
Cc1cccc(C)c1-n1nnnc1C1c2ccccc2C(=O)N1CCc1ccc(O)cc1 (configuration not stated),-2.9%,-8.6,?,?,3.0%,.
CC(=O)Nc1ccc(OS(=O)(=O)c2ccc(Cl)cc2)cc1,-1.8%,-10.5,-26.5%,-8.3%,0.0%,1.9%
CN1CCN(c2ccccc2NC(=O)c2cc3ccccc3o2)CC1,?,?,?,?,-21.4%,.
CC(C)c1cc(CNC(=O)c2cc(COc3cncc(Cl)c3)on2)on1,-3.8%,-8.6,18.4µM*,?,0.1%,1.4%
SMILES,HT1080NT lethal,IL-1B inflam inh,DT40 TDP1 no CPT,TDP1 cell CPT,HT1080 IDH1KD tx,uPA generation
CCOc1ccccc1CN1CCCC(c2nc(C)ncc2-c2ccc(F)cc2)C1 (configuration not stated),.,.,18.4µM*,?,.,.
COc1ccc(-c2nn3c(=O)cc(CN4CCN(C(=O)Nc5cc(C)ccc5C)CC4)nc3s2)cc1,.,.,?,-8.6%,.,.
O=[N+]([O-])c1cc([N+](=O)[O-])c(Oc2cc(Cl)ccc2Cl)cc1NC1CCCCCCC1,1.7%,6.5,?,18.4µM*,-1.5%,-2.7%
CCN1C(=O)[C@H]2[C@@H](c3ccc(C(F)(F)F)cc3)N[C@]3(CCCN(Cc4ccco4)C3=O)[C@H]2C1=O,-9.5%,19.4,16.4µM*,23.1µM*,-14.6%,.
COc1ccc(/C=C/C(=O)Nc2ccccc2)cc1S(=O)(=O)N1CCOCC1,-4.1%,-28.2,-27.3%,-20.1%,-9.8%,7.6%
Cc1ccc(S(=O)(=O)N2CCN(C(=O)COC(=O)/C=C/c3ccc(OC(F)F)cc3)CC2)cc1,-6.8%,-11.0,20.6µM*,?,0.0%,14.8%
CC(C)(C)n1ncc2c(=O)n(CC(=O)NCc3ccc(F)cc3)cnc21,?,36.9,8.2µM*,6.51µM*,13µM*,-18.1%
CCn1c(CN2CCOCC2)nc2cc(NC(=O)c3ccccc3[N+](=O)[O-])ccc21,.,.,-17.3%,-20.9%,.,.
CCCCCCCCCCCCCCCC[n+]1ccc(C)cc1,.,.,0.501µM*,0.891µM*,.,.
COc1cccc(Nc2nc(-c3sc(NC(=O)CC(C)C)nc3C)cs2)c1,9.8%,-3.3,23.1µM*,13µM*,-3.3%,1.3%
Cc1cccc(C)c1NC(=O)C(c1ccc([N+](=O)[O-])cc1)N(C)C(=O)c1ccccn1 (configuration not stated),-2.7%,-8.3,3.26µM*,6.51µM*,-0.2%,-8.5%
Cc1cc(S(=O)(=O)N2CCN(Cc3noc(CCC(=O)N4CCCCC4)n3)CC2)ccc1F,.,.,?,16.4µM*,.,.
CNC(=O)c1ccc2cc(OC)c(OC)cc2c1,23.5%,?,-7.9%,41.2%,12.9%,.
C=Cc1ccc(Cn2c(C)c(C(=O)NCc3ccccc3C(F)(F)F)sc2=O)cc1,-9.4%,?,?,?,-19.5%,.
